Reference: PubChem BioAssay (NCI)
The panel holds about 79,000 compounds, 15% with a hit somewhere; the sample as a whole holds those more often. Calls of active or inactive are those of the source. Rule as the data show it: active = growth inhibition above about 70%; inactive = the rest.

Assays:
[1] = NCI Yeast Anticancer Drug Screen. Data for the rad52 strain (AID 147);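 also: 0% = growth of vehicle-treated control cultures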; conditions: S. cerevisiae rad52 mutant growth inhibition, active compounds read high
In short: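 Vehicle-treated cultures served as the reference for growth inhibition of compound-exposed yeast bearing a DNA repair mutation.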

[2] = NCI Yeast Anticancer Drug Screen. Data for the wt1 strain (AID 149);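 also: 0% = growth of vehicle-treated wt1 cultures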; conditions: S. cerevisiae wt1 strain (SPY 50644) growth inhibition, active compounds read high
In short: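 Vehicle-normalised growth inhibition; strain wt1; compound exposure.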

[3] = NCI Yeast Anticancer Drug Screen. Data for the rad50EPP+ strain (AID 151);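 also: 0% = growth of vehicle-treated control cultures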; conditions: S. cerevisiae rad50 mutant strain, active compounds read high
In short: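 In this screen, rad50EPP+ yeast were exposed to compounds. Growth inhibition was scored against vehicle-treated controls.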

[4] = NCI Yeast Anticancer Drug Screen. Data for the mgt1 strain (AID 153); conditions: S. cerevisiae mgt1 mutant growth inhibition, active compounds read high
In short: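 mgt1 strain exposed; growth vs vehicle control recorded as inhibition.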

[5] = NCI Yeast Anticancer Drug Screen. Data for the rad50 strain (AID 155);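 also: 0% = growth of vehicle-only cultures of the same strain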; conditions: S. cerevisiae rad50 strain growth inhibition, active compounds read high
In short: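 A DNA repair-deficient yeast mutant serves as the test organism; compound-induced growth inhibition is calculated against vehicle-treated cells.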

[6] = NCI Yeast Anticancer Drug Screen. Data for the mec2-1 strain (AID 157); conditions: S. cerevisiae mec2-1 strain, active compounds read high
In short: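 Vehicle-treated cultures served as reference for growth inhibition of compound-exposed mec2-1 yeast.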

[7] = NCI Yeast Anticancer Drug Screen. Data for the rad14 strain (AID 159);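 also: 0% = growth of vehicle-treated control cultures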; conditions: S. cerevisiae rad14 strain growth inhibition, active compounds read high
In short: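 Vehicle-treated cultures served as the baseline for growth inhibition of a DNA repair-mutant yeast strain exposed to each compound.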

[8] = NCI Yeast Anticancer Drug Screen. Data for the sgs1 mgt1 strain (AID 161);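 also: 0% = growth of cultures given vehicle only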; conditions: S. cerevisiae sgs1 mgt1 strain, active compounds read high
In short: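 Read-out: growth inhibition vs vehicle controls. Cells: mutant yeast strain deficient in DNA damage repair.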

[9] = NCI Yeast Anticancer Drug Screen. Data for the CLN2oe strain (AID 163);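 also: 0% = growth of vehicle-only control cultures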; conditions: S. cerevisiae CLN2oe strain, active compounds read high
In short: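 Inhibition relative to vehicle-treated yeast is reported. Cells: strain with genetic alteration in cell-cycle control, grown with compound.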

[10] = NCI Yeast Anticancer Drug Screen. Data for the cln2 rad14 strain (AID 165);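 also: 0% = growth equal to vehicle treated cultures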; conditions: S. cerevisiae cln2 rad14 strain, active compounds read high
In short: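 Each compound was tested on cln2 rad14 yeast. Inhibition of growth was calculated against vehicle-exposed controls.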

[11] = NCI Yeast Anticancer Drug Screen. Data for the bub3 strain (AID 167); conditions: S. cerevisiae bub3 mutant strain, active compounds read high
In short: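 Inhibition values come from growth of compound-treated mutant yeast normalised to vehicle-treated controls.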

[12] = NCI Yeast Anticancer Drug Screen. Data for the wt2 strain (AID 169);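 also: 0% = growth of vehicle-treated yeast cultures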; conditions: S. cerevisiae wt2 strain growth inhibition, active compounds read high
In short: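 Inhibition of yeast growth was determined after compound treatment, normalised to controls receiving only vehicle.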

[13] = NCI Yeast Anticancer Drug Screen. Data for the mlh1 strain (AID 171);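 also: 0% = growth of vehicle-treated control cultures of the same strain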; conditions: S. cerevisiae mlh1 strain growth inhibition, active compounds read high
In short: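 Vehicle-normalised growth inhibition of a repair- or checkpoint-altered yeast strain following compound treatment.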

[14] = NCI Yeast Anticancer Drug Screen. Data for the sgs1 strain (AID 173);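 also: 0% = growth of vehicle-only control cultures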; conditions: S. cerevisiae sgs1 mutant, active compounds read high
In short: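 Screen format: yeast with repair or checkpoint alterations, compound exposure, growth read relative to vehicle.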

[15] = NCI Yeast Anticancer Drug Screen. Data for the mlh1 rad18 strain (AID 175); conditions: S. cerevisiae mlh1 rad18 strain growth inhibition, active compounds read high
In short: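 Vehicle-treated cultures served as the reference for growth inhibition in a yeast strain carrying DNA damage repair alterations exposed to each compound.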

[16] = NCI Yeast Anticancer Drug Screen. Data for the rad18 strain (AID 177); conditions: S. cerevisiae rad18 mutant growth inhibition, active compounds read high
In short: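 Test articles were incubated with altered yeast defective in DNA damage repair. Results are given as inhibition of growth versus vehicle.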

[17] = at 5.0 µM (retest, dose inferred, filed as 0.5)
[18] = at 50.0 µM (retest, dose inferred, filed as 5.0)

Measured: growth inhibition

CC(C)S(=O)(=O)/C=C\S(=O)(=O)C(C)C
active: [1]; at 33.0 µM 75% | [1]; at 100.0 µM 97% | [2]; at 33.0 µM 87% | [2]; at 100.0 µM 98% | [4]; at 100.0 µM 96% | [5]; at 33.0 µM 83% | [5]; [18] 74% | [5]; at 100.0 µM 97% | [6]; at 100.0 µM 93% | [7]; at 100.0 µM 99% | [8]; [18] 76% | [8]; at 50.0 µM 72% | [9]; at 100.0 µM 85% | [11]; [18] 81% | [11]; at 100.0 µM 92% | [12]; at 33.0 µM 90% | [12]; at 100.0 µM 99% | [13]; at 100.0 µM 96% | [14]; at 33.0 µM 80% | [14]; at 100.0 µM 98% | [15]; [18] 85% | [15]; at 50.0 µM 82.8% | [16]; at 33.0 µM 78% | [16]; at 100.0 µM 93%
inactive: [1]; at 1.2 µM -5% | [1]; at 3.7 µM -7% | [1]; at 11.0 µM 23% | [2]; at 1.2 µM 1% | [2]; at 3.7 µM 19% | [2]; at 11.0 µM 44% | [3]; at 1.2 µM -1% | [3]; at 3.7 µM -11% | [3]; at 11.0 µM 5% | [3]; at 33.0 µM 26% | [3]; at 100.0 µM 25% | [4]; at 1.2 µM 1% | [4]; at 3.7 µM -5% | [4]; at 11.0 µM 15% | [4]; at 33.0 µM 63% | [5]; at 1.2 µM -5% | [5]; at 3.7 µM -5% | [5]; [17] -138% | [5]; at 11.0 µM 14% | [5]; at 50.0 µM 64.8% | [6]; at 1.2 µM 1% | [6]; at 3.7 µM 2% | [6]; [17] -45% | [6]; at 11.0 µM 7% | [6]; at 33.0 µM 58% | [6]; [18] 69% | [6]; at 50.0 µM 62.8% | [7]; at 1.2 µM -3% | [7]; at 3.7 µM 9% | [7]; at 11.0 µM 36% | [7]; at 33.0 µM 55% | [8]; [17] -56% | [9]; at 1.2 µM -6% | [9]; at 3.7 µM -4% | [9]; at 11.0 µM 4% | [9]; at 33.0 µM 28% | [10]; [17] -50% | [10]; [18] -3% | [10]; at 50.0 µM -17.3% | [11]; at 1.2 µM -4% | [11]; at 3.7 µM 1% | [11]; [17] -71% | [11]; at 11.0 µM 5% | [11]; at 33.0 µM 52% | [11]; at 50.0 µM 50.6% | [12]; at 1.2 µM 5% | [12]; at 3.7 µM 15% | [12]; at 11.0 µM 44% | [13]; at 1.2 µM -8% | [13]; at 3.7 µM -1% | [13]; at 11.0 µM 1% | [13]; at 33.0 µM 64% | [14]; at 1.2 µM -5% | [14]; at 3.7 µM -8% | [14]; at 11.0 µM 30% | [15]; [17] -133% | [16]; at 1.2 µM -2% | [16]; at 3.7 µM 5% | [16]; at 11.0 µM 19%
